# Experimental data published in PubChem BioAssay AID489012 (National Center for Advancing Translational Sciences (NCATS), 2010).
# Records with an inconclusive call do not appear. Activity calls are given as the source filed them. Calls follow the shape of the dose curve; as a rule, active = well fitted activation curve with a large enough effect; inconclusive = small, poorly fitted or top-dose-only effect; inactive = no such curve, though single readings can be large or run the other way.
# Target: Relaxin receptor 1 (Homo sapiens) (UniProt Q9HBX9)
# Assay: qHTS Assay for Agonists of the Relaxin Receptor RXFP1: RXFP1 Hit Validation; also: nearly all actives have a fitted effect of over 65% in size;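 as to activation: cAMP rise lowers the TR-FRET signal in lysed cells with PDE4 inhibitor present; 0% = buffer-only basal and 100% = 29 nM porcine relaxin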
# Details: HEK293T-RXFP1 cAMP TR-FRET, 30 min; series mostly up to 115 µM; activation: at the top concentration
# Source text: NIH Chemical Genomics Center [NCGC] NIH Molecular Libraries Probe Production Centers Network [MLPCN] MLPCN Grant: R03 MH085705-01A1 Assay Submitter (PI): Alexander Agoulnik NCGC Assay Overview: The relaxin hormone is involved in the variety of biological functions in normal tissues and diseases. The role of relaxin is well-established in female reproduction and parturition, mammary gland and endometrial development, maintenance of myometrial quiescence during pregnancy. Relaxin signaling through its G protein-coupled receptor (GPCR) RXFP1 results in ECM remodeling through regulation of collagen deposition, cell invasiveness, proliferation and overall tissue homeostasis. […] Recombinant human relaxin (rhRlx) is currently being tested in clinical trials as a protective agent in congestive heart failure, in treating severe preeclampsia, and as an anti-fibrotic agent in systemic sclerosis. Upon relaxin binding RXFP1 activation leads to the activation of adenylate cyclase (AC) via Gs. cAMP will activate PKA, which phosphorylates many signaling proteins. Thus, detection of cAMP increase is an easy and reliable indication of relaxin receptor activation. To screen for agonists of the relaxin receptor, a HEK293T cell line stably transfected with RXFP1 was used. RXFP1 activation was assayed by changes in cAMP levels as detected with a time-resolved fluorescence energy transfer (TR-FRET) cAMP detection kit.
# NCGC Assay Protocol Summary: This is a cell-based assay for cAMP second messenger response to screen for agonists of the RXFP1 receptor. The assay was conducted in the presence of a PDE4 inhibitor (Ro 20174). The cells were lysed and the cAMP levels were measured with a TR-FRET cAMP kit. Presence of cAMP in the cell lysate disrupts binding between the cryptate-labeled anti-cAMP and d2-labeled cAMP pair, leading to a decrease in the TR-FRET signal. Data were normalized to the controls for basal activity (buffer only) and 100% activity (29 nM porcine relaxin). The EC50 values were determined from concentration-response data modeled with the standard Hill equation 1536-well assay protocol for the HEK293 RXFP1 cAMP assay: (1) Add 3 ul HEK293 RXFP1 cell culture. 2000 cells/well in DMEM/F12, 10% FBS, 1x Pen/Strep (dispensed offline with MultiDrop Combi). (2) Incubate 16-24 hr at 37C, 5% CO2. (3) Add 1 ul 400uM Ro20174 in DPBS, 0.05% BSA, 0.005% Tween 20. (3) Add 23 nl compounds in DMSO solution. Final concentration was 0.5 - 58 uM. (4) Incubate 30 min at 37C, 5% CO2. (5) Add 1 ul cAMP-d2 in lysis buffer (HTRF cAMP HiRange kit, CisBio). (6) Add 1 ul anti-cAMP antibody-cryptate in lysis buffer (HTRF cAMP HiRange kit, CisBio). (7) Incubate 30 min at room temperature. […] Keywords: relaxin, RXFP1, RXFP2, G-protein coupled receptor, cAMP, agonist, high throughput screening, MLSMR, MLSCN, NIH Roadmap, qHTS and NCGC
# Potency is read from the fitted curve at half-maximal effect.
# Chain of Relaxin receptor 1 (Homo sapiens) (Q9HBX9 whole entry, looked up): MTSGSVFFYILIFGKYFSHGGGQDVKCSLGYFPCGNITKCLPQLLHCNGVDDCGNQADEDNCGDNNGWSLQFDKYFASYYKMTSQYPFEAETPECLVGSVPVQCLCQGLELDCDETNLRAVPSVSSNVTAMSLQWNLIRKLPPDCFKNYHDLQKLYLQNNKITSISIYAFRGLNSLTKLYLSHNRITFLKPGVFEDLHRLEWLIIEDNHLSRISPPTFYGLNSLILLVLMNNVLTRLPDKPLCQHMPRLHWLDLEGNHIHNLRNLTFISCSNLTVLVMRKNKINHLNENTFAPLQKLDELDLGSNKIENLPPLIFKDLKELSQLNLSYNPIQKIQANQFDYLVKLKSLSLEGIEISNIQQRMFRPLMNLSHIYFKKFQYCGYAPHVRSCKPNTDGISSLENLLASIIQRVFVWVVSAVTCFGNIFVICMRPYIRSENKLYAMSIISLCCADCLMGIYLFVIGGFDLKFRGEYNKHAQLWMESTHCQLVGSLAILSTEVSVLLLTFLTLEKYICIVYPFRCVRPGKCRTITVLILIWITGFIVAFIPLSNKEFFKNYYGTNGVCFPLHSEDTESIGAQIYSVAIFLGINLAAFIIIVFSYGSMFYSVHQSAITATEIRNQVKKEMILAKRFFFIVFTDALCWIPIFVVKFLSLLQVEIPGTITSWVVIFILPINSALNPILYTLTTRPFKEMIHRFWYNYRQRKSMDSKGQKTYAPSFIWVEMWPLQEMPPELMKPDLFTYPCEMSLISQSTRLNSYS
SMILES,Potency,activation
O=C(Cn1cnc2c(nnn2-c2ccc(F)cc2)c1=O)NCC1CCCO1 (stereo not given),8.7 µM (active),
CCn1c(=O)c2cc(C(=O)Nc3cccc(C(C)=O)c3)sc2c2ccccc21,,7.81% (inactive)
O=C(O)c1cccc(CSc2nnc(Cc3ccccc3)o2)c1,,3.18% [at 45 µM] (inactive)
Cc1ccc(-c2ccc3nnc(SCC(=O)NCC4CCCO4)n3n2)cc1 (stereo not given),,-24.9% (inactive)
CC(=O)Nc1ccc(NC(=O)CSc2ccc3nnc(-c4ccccn4)n3n2)cc1,,26.3% [at 45 µM] (inactive)
Cn1c(=O)c2c(nc(SCC(=O)N3CCOCC3)n2C)n(C)c1=O,,27.2% (inactive)
O=c1oc2cc(O)c(Cl)cc2c2ccccc12,6.9 µM (active),
Cc1cc(C)c(C(=O)CSc2n[nH]c(=O)n2C2CC2)cc1C,,-3.14% (inactive)
Nc1c(S(=O)(=O)O)cc(NC(=O)c2ccccc2)c2c1C(=O)c1ccccc1C2=O,,10.9% [at 45 µM] (inactive)
Cc1cccc(-c2nnc(SCC(=O)NC3CC3)n2C)c1,,-32% (inactive)
COc1ccc(CN2C(=O)c3cccnc3C2=O)cc1S(=O)(=O)NC1CCCCC1,38.9 µM (active),
Cc1nn(CC(=O)NCCN2CCOCC2)c(=O)c2cc3sccc3n12,,18.1% (inactive)
CC(=O)Nc1c2c3c(cccc3n(C)c1=O)C(=O)c1ccccc1-2,,24.1% [at 45 µM] (inactive)
COc1ccc(Nc2ncc(C#N)c(N)n2)c(OC)c1,,-3.23% (inactive)
NC(=O)c1ccccc1NC(=O)CC12CC3CC(CC(C3)C1)C2,,-7.81% [at 125 µM] (inactive)
C=C(C)C(=O)Nc1cccc(C2=NOC3(C2)C[C@@H](C(N)=O)N(C(=O)c2ccc(Cl)cc2)C3)c1 (stereo not given in full),,4.05% (inactive)
Cc1ccc2[nH]c3c(=S)nc[nH]c3c2c1,3.88 µM (active),
CCN(CC)C(=O)c1cc(Cl)ccc1NC(=O)c1ccco1,,-1.6% [at 125 µM] (inactive)
COc1ccc(OC)c(CNC(=O)C2CCN(C(=O)N(C)C)CC2)c1,,-4.27% (inactive)
O=C(O)CCNc1ccc(NCCC(=O)O)c2c1C(=O)c1ccccc1C2=O,,-0.904% (inactive)

SMILES,Potency,activation
CCc1cc2cc3c(cc2nc1SCC(=O)Nc1nccs1)OCO3,17.3 µM (active),
COc1ccccc1CNC(=O)CCCc1nnc2n(C)c(=O)c3sccc3n12,,29.2% [at 45 µM] (inactive)
COC(=O)Cn1cnc2c(C#N)c3n(c2c1=O)CCCC3,24.5 µM (active),
Cc1ccccc1NC(=O)c1ccccc1NC(=O)c1ccco1,,-6.33% [at 125 µM] (inactive)
Cc1c(CCOC(=O)c2cc([N+](=O)[O-])ccc2Cl)sc[n+]1CCCCS(=O)(=O)[O-],,7.88% (inactive)
N#CCCSc1ncnc2c1oc1ccccc12,19.4 µM (active),
CN1CCN(C(=O)CCc2nnc3ccc(N4CCC5(CC4)OCCO5)nn23)CC1,,19% (inactive)
Cc1ccnc(NS(=O)(=O)c2ccc(N3C(=O)c4ccccc4C3=O)cc2)n1,18.8 µM (active),
CC[n+]1ccc(/C=C/c2ccc(N(C)C)cc2)c2ccccc21,,-21.8% (inactive)
CN(CC(=O)Nc1ccccc1Cl)C(=O)COC(=O)Cc1c(F)cccc1Cl,,0.353% [at 45 µM] (inactive)
Cc1ccc(C(=O)Nc2ccccc2C(=O)NCc2ccco2)cc1,,18.8% [at 125 µM] (inactive)
O=C(Nc1ccccc1C(=O)Nc1ccccc1)c1ccco1,,-9.11% [at 125 µM] (inactive)
CC(NC(=O)c1ccccc1NC(=O)c1ccco1)C(=O)O (stereo not given),,5.27% [at 125 µM] (inactive)
Cc1ccc2cc(CN(C(=O)c3cccs3)c3ccccc3)c(=O)[nH]c2c1,,2.01% (inactive)
COc1ccc(NC(=O)CSc2nc(-c3ccc(C)cc3)cc(C(F)(F)F)c2C#N)cc1,,26.7% [at 45 µM] (inactive)
O=C(NC1CCCCCC1)c1cc2c(=O)n3ccccc3nc2s1,34.6 µM (active),
Cn1c2c(c(=O)n3ncnc13)CCCC2,,29.5% (inactive)
CC(=O)C1C(c2ccccc2)c2c(noc2C)CC1(C)O (stereo not given),,-2.95% (inactive)
Cc1ccc(CN(C)C(=O)c2ccc3c(c2)NC(=O)CS3)o1,,-29.9% (inactive)
CC(C(=O)Nc1cccnc1)n1cc([N+](=O)[O-])cn1 (stereo not given),,25.3% (inactive)
